Only a selection was taken, and hits are over-represented in it overall.
NS1 function inh: influenza NS1 inhibition; Potency, µM (highest dose often 46.1 µM); 270,000 tested, 0.4% active; AID 2326; calls by dose curve; also: actives are rising curves; nearly all actives have a fitted effect of over 50% in size
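A cell-based growth assay was used: compounds that relieve NS1-induced slow growth of budding yeast raise OD600. Assay medium was yeast nitrogen base with ammonium sulphate and -URA supplement, pH 6.0, with 2% galactose.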
Cruzain Triton: blocks cruzain activity in presence of Triton detergent; Potency, µM, usual class: inhibitors; P25779; AID 1478; 200,000 tested, 0.43% active; purified cruzain, Z-FR-AMC fluorescence, 0.01% Triton; also: nearly all actives have a fitted effect of over 40% in size
Target sequence (P25779 123-467 limits assumed): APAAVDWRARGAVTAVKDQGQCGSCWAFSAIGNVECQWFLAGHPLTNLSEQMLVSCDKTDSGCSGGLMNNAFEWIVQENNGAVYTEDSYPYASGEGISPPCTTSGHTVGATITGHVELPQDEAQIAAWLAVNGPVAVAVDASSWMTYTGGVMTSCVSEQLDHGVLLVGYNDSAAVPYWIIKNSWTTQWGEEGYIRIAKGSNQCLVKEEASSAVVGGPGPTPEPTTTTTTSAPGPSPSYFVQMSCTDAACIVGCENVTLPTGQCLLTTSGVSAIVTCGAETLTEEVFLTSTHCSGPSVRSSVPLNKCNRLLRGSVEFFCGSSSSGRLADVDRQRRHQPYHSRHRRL
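Cruzain (1.5 nM) preincubated 15 min at RT with compound in 100 mM sodium acetate pH 5.5, 5 mM DTT, 0.01% Triton X-100. Reaction started with 2 uM Z-FR-AMC; AMC fluorescence (ex 360/em 450 nm) change over 60 s gave rate.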
Cruzain inh noDet: cruzain (T. cruzi) inhibition without detergent; 200,000 tested, 2.3% active; P25779; purified cruzain, Z-FR-AMC fluorescence, no detergent; Potency, µM, usual class: inhibitors; also: nearly all actives have a fitted effect of over 40% in size
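Purified cruzain at 1.5 nM, pre-incubated 15 min with compound at room temperature in 100 mM sodium acetate pH 5.5, 5 mM DTT, 0.00005% Triton X-100. Reaction started with 2 uM Z-FR-AMC; AMC fluorescence increase over 60 s gives rate.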
Large screens that a line does not name were inactive. Unless noted, calls follow the shape of the dose curve; as a rule, active = well fitted curve in the direction sought with a large enough effect; inconclusive = small, poorly fitted or top-dose-only effect, or another doubt; inactive = no such curve, though single readings can be large; an effect the other way counts as inactive or inconclusive.

CN1C(=O)/C(=C\c2ccccc2OCc2ccccc2)SC1=S	none (no result: Cruzain Triton, Cruzain inh noDet)
COc1cc(C)cc(OC)c1/C=C\C(=O)O	none
COc1cc(OC)c(C(=O)NCc2nc(-c3ccccc3)no2)cc1OC	Cruzain inh noDet inconclusive (no result: NS1 function inh)
O=C(N/N=C/c1ccc(Cl)c([N+](=O)[O-])c1)c1ccc2nc[nH]c2c1	none
C=C(C)[C@@H]1CC[C@]2(C(=O)O)CC[C@]3(C)C(CCC4[C@@]5(C)CC[C@H](O)C(C)(C)C5CC[C@]43C)C12 (stereo not given in full)	none (no result: Cruzain Triton, Cruzain inh noDet)
CN1C2CC(OC(=O)C(CO)c3ccccc3)C[C@@H]1[C@H]1OC21 (stereo not given in full)	none (no result: NS1 function inh)
C=CCOC(=O)N[C@H](/C(C(=O)OC)=C(\C)NCc1ccccc1)c1ccc(Br)cc1	none (no result: NS1 function inh)
O=C(O)/C=C\c1ccc[c]([Sb])c1	none
CC(C)c1ccccc1NC(=O)COc1ccc(C(=O)NCCc2ccccc2)cc1	Cruzain inh noDet inconclusive
Cc1nn(-c2ccccn2)c2c1C(c1ccccc1Cl)C1=C(N2)c2ccccc2C1=O (stereo not given)	none
CC(C)c1ccc(/C=N/NC(=O)c2cc(-c3cccc([N+](=O)[O-])c3)n[nH]2)cc1	none (no result: Cruzain Triton, Cruzain inh noDet)
ClP(Cl)(Cl)(Cl)Cl	none (no result: NS1 function inh)
COC(=O)/C(Cc1cc(Br)c(OC)c(Br)c1O)=N/O	none (no result: NS1 function inh)
CCOc1cc(/C=C2\CN(C)C/C(=C\c3ccc(O)c(OCC)c3)C2=O)ccc1O	none (no result: Cruzain Triton, Cruzain inh noDet)
CCOc1ccc(N2CC(=O)N(c3ccc(OCC)cc3)CC2=O)cc1	none
Br/C(=N\Nc1nn[nH]n1)c1ccncc1	none
COc1ccc(-c2csc(N(Cc3ccccc3)C(=O)COc3ccc(Cl)cc3)n2)cc1	Cruzain inh noDet 6.31µM
C/C(=N/NC(=O)CSCc1ccc(Cl)cc1)c1cccc(NC(=O)c2ccccc2)c1	Cruzain inh noDet inconclusive
O=C(CCCCn1c(=O)c2ccccc2n(CC(=O)Nc2ccc(F)cc2F)c1=O)NCc1ccccc1Cl	none (no result: NS1 function inh)
Cc1ccc2nc3c(cc(C#N)c(=O)n3-c3nnc(SCc4ccc(F)cc4)s3)c(=O)n2c1	none (no result: NS1 function inh)
COc1cccc(-c2cc(C(=O)Nc3ccncc3)c3ccccc3n2)c1	none (no result: Cruzain Triton, Cruzain inh noDet)
Nc1nonc1-c1nc2ccccc2n1CC(=O)N/N=C\c1ccc(-c2ccc(Cl)cc2)o1	Cruzain inh noDet 3.98µM
Cc1ccc(OCCSc2nc3ccc(NC(=O)c4cccs4)cc3s2)cc1	none (no result: NS1 function inh)
CCN(CC)CCN=Cc1c(O)n(CCc2ccccc2)c(=O)[nH]c1=O	NS1 function inh inconclusive
COc1ccc(C(=O)Nc2ccc(OC)c(OC)c2)cc1	none
Cc1ccc(C(=O)Oc2oc(-c3ccccc3)nc2C=Nc2ccc(N(C)C)cc2)cc1	Cruzain Triton 28µM, Cruzain inh noDet 25µM
Cc1ccc(CN2C(=O)C(O)(c3c[nH]c4ccccc34)c3cc(Cl)ccc32)cc1 (stereo not given)	none (no result: NS1 function inh)
COc1ccccc1-n1c(SCC(=O)c2ccc(O)cc2O)nc2cc([N+](=O)[O-])ccc21	Cruzain inh noDet 12.6µM
Cc1ccc(-c2csc(NC(=S)NC(=O)c3cccs3)n2)cc1	Cruzain inh noDet 15.8µM
CN(C)S(=O)(=O)c1ccc(NC(=S)NC(=O)C2CCC2)cc1	none (no result: Cruzain Triton, Cruzain inh noDet)
COc1cccc2[nH]c(-c3ccccn3)nc12	none
O=C(CC1S/C(=N/N=C/c2c[nH]c3ccccc23)NC1=O)Nc1ccccc1 (stereo not given)	Cruzain inh noDet inconclusive
OC(c1ccc(Cl)cc1)(c1ccc(Cl)cc1)C(Cl)(Cl)Cl	none (no result: NS1 function inh)
ClC1=C(Cl)C(Cl)(Cl)C(Cl)=C1Cl	none (no result: NS1 function inh)
CCN(CCCNC(=O)CSc1cc(=O)n(CC)c2ccccc12)c1ccccc1	Cruzain inh noDet inconclusive (no result: NS1 function inh)
NC(=S)N=Nc1c(O)[nH]c2ccccc12	Cruzain Triton inconclusive, Cruzain inh noDet 12.6µM
CC(OC(=O)c1cc2ccccc2cc1O)C(=O)Nc1ccc(S(N)(=O)=O)cc1 (stereo not given)	none (no result: Cruzain Triton, Cruzain inh noDet)
CCOc1ccccc1CNC(=O)CN1C(=O)CCn2nc(-c3cn(C)c4ccccc34)cc21	Cruzain inh noDet inconclusive (no result: NS1 function inh)
COCCCNC(=S)Nc1cc2oc3ccccc3c2cc1OC	none (no result: Cruzain Triton, Cruzain inh noDet)
Clc1cccc(C(Cl)(Cl)Cl)n1	none (no result: NS1 function inh)
CCC1(C)Cc2nc3[nH]c(=S)n(-c4ccc(C)cc4)c(=O)c3cc2CO1 (stereo not given)	Cruzain inh noDet 20µM
COc1cc(/C=N/Nc2cccc(C)c2)ccc1OC(=O)c1cccs1	Cruzain inh noDet 15.8µM
Cc1nc(SCc2nc3ccccc3[nH]2)c2oc3ccccc3c2n1	Cruzain Triton inconclusive, Cruzain inh noDet 15.8µM
CCCCCCCCCCCCCCCC(O)C(N)CO (stereo not given)	Cruzain Triton 18µM, Cruzain inh noDet inconclusive
COC(=O)N[C@@H](/C=C/c1ccccc1)/C(C(=O)OC)=C(\C)NCc1ccccc1	none (no result: NS1 function inh)
CCc1ccc(NC(=O)C(C)Oc2nnc(-c3cccs3)c(-c3cccs3)n2)cc1 (stereo not given)	Cruzain inh noDet 20µM
CCOc1ccc(S(=O)(=O)c2cn(Cc3cc(C)ccc3C)c3ccc(OCC)cc3c2=O)cc1	Cruzain inh noDet 16µM (no result: NS1 function inh)
Cc1ccccc1Cn1cc(S(=O)(=O)CC(=O)Nc2nccs2)c2ccccc21	Cruzain inh noDet 15.8µM
COc1ccc(C2CC(=O)c3cc(-c4nc(-c5cccc([N+](=O)[O-])c5)cs4)c(=O)n(-c4ccc(F)cc4)c3C2)cc1 (stereo not given)	Cruzain inh noDet 1µM (no result: NS1 function inh)
CCc1cc2c(=O)nc3n(c2s1)Cc1ccccc1/C3=C(/O)c1ccc(F)cc1	Cruzain inh noDet inconclusive
O=C(O)COc1ccccc1/C=C1\SC(=S)N(/N=C/c2ccccc2O)C1=O	Cruzain Triton 28.2µM, Cruzain inh noDet inconclusive
Cc1ccn2cc(-c3cccc(S(=O)(=O)N4CCCCC4)c3)nc2c1	none (no result: Cruzain Triton, Cruzain inh noDet)
O=C(Nc1ccc(Cl)cc1)Nc1nnc(CSCc2ccc(Cl)cc2)s1	Cruzain inh noDet 5.01µM
COC(=O)c1cc2sc(C)cc2n1Cc1nc(-c2cccc(Br)c2)oc1C	none (no result: NS1 function inh)
O=C(COc1ccc2ccccc2c1)NCCNC(=O)COc1ccc2ccccc2c1	Cruzain inh noDet 25.1µM
COc1ccccc1N1CCN(C(=O)c2cnn(-c3cccc(Cl)c3)c2C2CCN(C(=O)OC(C)(C)C)CC2)CC1	Cruzain inh noDet inconclusive (no result: NS1 function inh)
Cc1nc2c(cnn2-c2ccccc2)c(=O)[nH]1	none (no result: Cruzain Triton, Cruzain inh noDet)
COc1ccc2c(c1)sc1ncc(C(=O)NCc3ccc(Cl)cc3)c(=O)n12	none (no result: NS1 function inh)
O=C(NC(=S)Nc1cc(C(F)(F)F)ccc1N1CCOCC1)c1sc2ccccc2c1Cl	Cruzain inh noDet 20µM
COc1cc(/C=N/Nc2nc(C)cc(C)n2)ccc1OC(=O)c1ccco1	none
Nc1nc(Nc2ccccc2)nc2ccccc12	Cruzain Triton inconclusive, Cruzain inh noDet 25.1µM
CCc1ccc(NC(=O)C(CC)Sc2nc3cc4c(cc3c(=O)n2Cc2ccco2)OCO4)cc1 (stereo not given)	Cruzain inh noDet 25.1µM
CCOC(=O)N1CCN(C(=O)CS(=O)(=O)c2cn(Cc3ccccc3C)c3ccccc23)CC1	none
C/C=C/C(=O)OCC(=O)Nc1nc2ccc(C)cc2s1	Cruzain inh noDet 20µM
Cc1ccc(OCc2nc(-c3ccc(C(=O)N4CCN(c5cc(Cl)ccc5C)CC4)cc3)oc2C)cc1	none (no result: NS1 function inh)
